The supplement of paper PMC6555819

What was measured:
Assay in all cases: PBM binding z-score (relative to random genomic background probes); higher = stronger binding; sequences stand for … in GC…GCGATTGACAGCGTAGAATGAAGG
[1] = tested on: FXR:RXRa (NR concentration 270 nM, RXRa partner concentration 90 nM)
How it was run: (§1)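 Ligand-free nuclear receptor dimers were bound for 1 h to custom Agilent 4×180K protein-binding microarrays. Detection used antibodies against each partner (one per run). Binding z-scores rest on regression-normalized fluorescence, with random background probes as the reference.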

[2] = tested on: LXRa:RXRa (NR concentration 270 nM, RXRa partner concentration 90 nM)
How it was run: as §1

[3] = tested on: LXRa homodimer (NR concentration 270 nM)
How it was run: as §1

[4] = tested on: LXRb:RXRa (NR concentration 270 nM, RXRa partner concentration 90 nM)
How it was run: as §1

[5] = tested on: LXRb homodimer (NR concentration 270 nM)
How it was run: as §1

[6] = tested on: PPARa:RXRa (NR concentration 270 nM, RXRa partner concentration 90 nM)
How it was run: as §1

[7] = tested on: PPARg:RXRa (NR concentration 180 nM, RXRa partner concentration 90 nM)
How it was run: as §1

[8] = tested on: PPARg:RXRa 270nM:90nM, anti-RXR (NR concentration 270 nM, RXRa partner concentration 90 nM)
How it was run: as §1

[9] = tested on: PPARg:RXRa 30nM:10nM, anti-RXR (NR concentration 30 nM, RXRa partner concentration 10 nM)
How it was run: as §1

[10] = tested on: PPARg:RXRa 90nM:30nM, anti-RXR (NR concentration 90 nM, RXRa partner concentration 30 nM)
How it was run: as §1

[11] = tested on: PPARg:RXRa DBDmut IVT, anti-RXR (DBD mutation: RXRa K156A/R161A, NR concentration 270 nM, RXRa partner concentration 90 nM)
How it was run: as §1

[12] = tested on: PPARg:RXRa IVT, anti-PPARg (NR concentration 270 nM, RXRa partner concentration 90 nM)
How it was run: as §1

[13] = tested on: PPARg DBDmut:RXRa IVT, anti-PPARg (DBD mutation: PPARg1 K132A/R137A, NR concentration 270 nM, RXRa partner concentration 90 nM)
How it was run: as §1

[14] = tested on: PPARg DBDmut IVT, anti-PPARg (DBD mutation: PPARg1 K132A/R137A, NR concentration 270 nM)
How it was run: as §1

[15] = tested on: PPARg homodimer (NR concentration 180 nM)
How it was run: as §1

[16] = tested on: PXR:RXRa (NR concentration 270 nM, RXRa partner concentration 90 nM)
How it was run: as §1

[17] = tested on: PXR homodimer (NR concentration 270 nM)
How it was run: as §1

[18] = tested on: RARa:RXR (NR concentration 270 nM, RXRa partner concentration 90 nM)
How it was run: as §1

[19] = tested on: RARa homodimer (NR concentration 270 nM)
How it was run: as §1

[20] = tested on: RARb:RXRa (NR concentration 270 nM, RXRa partner concentration 90 nM)
How it was run: as §1

Sequence | PBM binding z-score [1] | PBM binding z-score [2] | PBM binding z-score [3] | PBM binding z-score [4] | PBM binding z-score [5] | PBM binding z-score [6] | PBM binding z-score [7] | PBM binding z-score [8] | PBM binding z-score [9] | PBM binding z-score [10] | PBM binding z-score [11] | PBM binding z-score [12] | PBM binding z-score [13] | PBM binding z-score [14] | PBM binding z-score [15] | PBM binding z-score [16] | PBM binding z-score [17] | PBM binding z-score [18] | PBM binding z-score [19] | PBM binding z-score [20]
CCGACTGGGGCAGAAAGGTTAGCATACCATCCGG | -0.121 | 0.018 | -0.422 | 0.0251 | -1.09 | 1.22 | 1.22 | 1.7 | -0.0378 | 0.958 | 1.54 | 1.41 | -0.783 | -1.16 | -0.251 | 0.123 | -0.44 | 0.634 | 0.154 | 1.43
TCTTGTAGATCAACAGGAGGTTAAAAAAGATCGA | 0.243 | 2 | 0.321 | 1.34 | -0.17 | 1.54 | 0.116 | 1.59 | 2.66 | 2.31 | 1.2 | 0.996 | 0.773 | 1.21 | -0.0647 | 0.969 | -0.197 | 0.92 | 0.296 | 0.47
ACAGACAGGGGAGTGAAGGTAACTCAGCTGGACG | 0.0883 | 0.0557 | -0.294 | 0.312 | 0.211 | 0.211 | 0.82 | 0.301 | -0.0675 | 0.442 | -0.166 | -0.191 | 0.22 | -0.386 | 0.229 | -0.136 | 0.147 | -0.342 | 0.313 | 0.21
TCATATTGGTAAAGGTGAAAGTCGAACGATATGA | 0.751 | 1.1 | -0.299 | 1.19 | 0.0352 | 2.58 | 1.89 | 3.8 | 3.95 | 3.9 | 1.58 | 1.69 | 0.994 | 1.2 | 1.15 | 0.712 | -0.162 | 1.25 | 0.406 | 1.94
CCTATTAGTTGACCACAAGGGCAACCGAAGCTCG | 0.713 | 0.65 | 0.493 | 0.591 | 0.786 | 0.698 | 0.53 | 0.203 | 0.1 | 0.256 | 0.687 | 0.913 | 0.619 | 0.658 | 1.46 | 0.841 | 1 | 0.762 | 1.46 | 1.49
ACTCGGAGGACAAAGGTCAGAGATACGCCAGTGA | 4.21 | 4.08 | 1.83 | 3.54 | 0.52 | 4.69 | 7.66 | 6.85 | 6.73 | 7.24 | 0.715 | 3.35 | 0.221 | -0.524 | 4.07 | 4.02 | 0.592 | 5.15 | 1.44 | 4.56
TCTCTGAGGACACGAAAGGTCAGAGCTCGACATC | 3.12 | 3.53 | 3.1 | 2.98 | 0.245 | 3.53 | 1.56 | 2.9 | 2.68 | 2.75 | 1.67 | 2.12 | 0.453 | 1.37 | 2.33 | 4.09 | 0.562 | 4.33 | 0.907 | 4.2
ATTTCTAGGTAACAAGTTCAGTGAAAGAGAGGAC | 1.38 | 1.39 | 1.04 | 1.18 | 1.41 | 2.76 | 3.06 | 3.44 | 1.82 | 3.09 | 5.53 | 4.99 | 3.1 | 2.25 | 1.94 | 1.79 | 2.69 | 1.45 | 2.03 | 2.12
CCTTACGGGTCACTCCAGGTGATAGCATCGGAGT | 5.24 | 5.98 | 0.158 | 3.34 | -0.0681 | 4.26 | 3.57 | 3.66 | 1.31 | 2.64 | 2.72 | 3.72 | -0.0866 | -0.18 | 1.04 | 3.75 | 0.145 | 3.53 | 0.42 | 3.51
CCTAGTTGGTCAGGAGATCACACACCGGATATGA | 0.118 | 0.263 | 0.478 | 0.0659 | 0.414 | 0.215 | 1.01 | 0.651 | 0.236 | 0.432 | 0.463 | 0.766 | 0.576 | 0.266 | 1.26 | 0.215 | 0.728 | 0.415 | 1.34 | 0.518
ATCGAAAGGTCGACGAGGTGTGTATACACCGTTT | 3.98 | 3.28 | 0.0715 | 2.62 | 0.354 | 4.22 | 2.22 | 3.12 | 1.02 | 2.17 | 0.053 | 1.53 | -0.0457 | 0.936 | 1.17 | 2.67 | -0.171 | 2.91 | 0.322 | 3.74
GATTCAGGGTCAAGGCCAGAGTACGCGTATTGAT | 6.98 | 5.3 | 0.175 | 4.43 | 0.317 | 6.12 | 6.43 | 6.72 | 3.1 | 5.41 | 3.79 | 4.63 | 1.51 | 0.0606 | 3.59 | 4.81 | 0.452 | 5.58 | 0.724 | 4.92
TAGCCTAGGTAATGCGGGCCAGTATAGTGTCGGC | -1.49 | -1.07 | -0.66 | -1.17 | -1.38 | -0.346 | 0.000474 | -0.669 | -0.676 | -0.655 | 0.0726 | 0.795 | -0.707 | -0.721 | -1.01 | -0.858 | -1.13 | -0.925 | -1.12 | -0.447
CGTCAAAGTTCAAGGTAACGTAGCAGAAAGCAGC | 6.17 | 5.74 | 2.69 | 3.38 | 0.96 | 4.55 | 4.28 | 5.21 | 2.09 | 4.31 | 0.831 | 2.13 | 0.429 | 0.415 | 4.56 | 4.44 | 3.02 | 3.64 | 2.42 | 5.1
